Structures are written as SMILES. Active and inactive are the calls of the source.

A short description of experiment [1]: compound effects on differentiated 3T3-L1 adipocyte viability – cell-based, 3T3-L1 adipocytes, calcein-AM fluorescence, 48 h, basal, profiling panel (AID 1163). The following applies: 3T3-L1 adipocytes viability, higher = more signal.
The nature of experiment [2]: compound effects on hepatocellular carcinoma cell viability – HepG2, calcein-AM fluorescence, 48 h, basal, profiling panel (AID 1164). The following applies: higher = more signal.
Experiment [3] is described as follows: compound effects on multiple myeloma cell viability – MM1S, calcein-AM fluorescence, 48 h, basal, profiling panel (AID 1165).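 Note: viability of MM1S multiple myeloma cells under basal unstimulated conditions.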 The following applies: higher = more signal.
The nature of experiment [4]: calcein-AM signal in unstimulated myeloma cells – cell-based, calcein-AM fluorescence, 48 h, PK04 Diversity Set, profiling panel (AID 1166).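 Note: cells grown under basal conditions without added stimulus.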 The following applies: RPMI8226 myeloma viability, higher = more signal.
Experiment [5] in a line: JC-1 mitochondrial signal, unstimulated HepG2 cells – cell-based, JC-1 fluorescence, 24 h, 100 nL compound, profiling panel (AID 1167). The following applies: HepG2 mitochondrial potential, higher = more signal.
A short description of experiment [6]: JC-1 mitochondrial signal, unstimulated adipocytes – cell-based, JC-1 fluorescence, 3T3-L1 adipocytes, 24 h, 100 nL compound, profiling panel (AID 1168). The following applies: JC-1 mitochondrial fluorescence, higher = more signal, called active from +8 up or from −8 down.
The nature of experiment [7]: JC-1 mitochondrial signal, unstimulated myeloma cells – cell-based, JC-1 fluorescence, RPMI8226, 24 h, 100 nL compound, profiling panel (AID 1169). The note with it: JC-1 mitochondrial potential fluorescence, higher = more signal.
Experiment [8] can be described thus: JC-1 mitochondrial signal, unstimulated MM1S myeloma – cell-based, JC-1 fluorescence, 24 h, 100 nL compound, profiling panel (AID 1170). The following applies: MM1S mitochondrial potential, higher = more signal.
Experiment [9] in a line: resazurin metabolic signal in A549 cells – cell-based, resazurin fluorescence, 24 h, PK04 Diversity Set, profiling panel (AID 1171). The note with it: A549 viability, higher = more signal, called active from +8 up or from −8 down. In general terms: Resazurin is reduced to fluorescent resorufin, in cell work by metabolically active cells.
Experiment [10] can be described thus: resazurin metabolic signal in HepG2 cells – cell-based, resazurin fluorescence, 24 h, PK04 Diversity Set, profiling panel (AID 1172). The following applies: HepG2 viability, higher = more signal.
The nature of experiment [11]: budding yeast growth changes without added modifier – OD600, strain BY4716, 24 h, basal condition, primary screen (AID 1173). The note with it: S. cerevisiae BY4716 growth, OD600, 24 h; higher = more signal, called active from +8 up or from −8 down.
The nature of experiment [12]: viability profiling in MM1S myeloma cells – cell-based, resazurin fluorescence, basal, 24 h, PK04 Diversity Set, profiling panel (AID 1174). The note with it: higher = more signal, called active from +8 up or from −8 down.
Experiment [13] deals with Dihydroorotate dehydrogenase (quinone), mitochondrial (Plasmodium falciparum (isolate 3D7)) (UniProt Q08210). Put plainly: inhibition of P. falciparum DHODH – biochemical, C-terminal His tag, absorbance 600 nm, primary screen (AID 1175).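 Note: recombinant parasite enzyme with a five histidine tag at its C terminus.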 The note with it: PfDHODH enzyme, DCIP absorbance 600 nm; higher = more signal, called active from +8 up or from −8 down.
Experiment [14] is described as follows: growth modulation of vineyard yeast isolate – strain RM11-1a, OD600, basal, 24 h, primary screen (AID 1177).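 Note: cultures grown under basal conditions with no added stressor.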 The following applies: S. cerevisiae RM11-1a growth, OD600, 24 h; higher = more signal, called active from +8 up or from −8 down.
Experiment [15] in a line: growth of efflux-deficient E. coli DRC39 – strain DRC39, OD650, 24 h, E. coli filamentation inducers, primary screen (AID 1178).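 Note: growth measured as culture turbidity by optical density at 650 nm.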 The following applies: E. coli DRC39 acrAB, higher = more signal, called active from +8 up or from −8 down.
Experiment [16] can be described thus: growth of efflux-deficient E. coli DRC39 – strain DRC39, OD650, 48 h, E. coli filamentation inducers, primary screen (AID 1179).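 Note: screen aims at cell division blockers that make cells filament.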 The note with it: E. coli DRC39 delta-acrAB growth, higher = more signal, called active from +8 up or from −8 down.
Experiment [17] can be described thus: viability profiling in RPMI8226 myeloma cells – cell-based, resazurin fluorescence, basal, 24 h, PK04 Diversity Set, profiling panel (AID 1180).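 Note: RPMI8826 multiple myeloma cell line at 5000 cells per well.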 The note with it: higher = more signal.
The target of experiment [18] is E3 ubiquitin-protein ligase XIAP (Homo sapiens) (UniProt P98170). The experiment is described as follows: small molecules binding XIAP protein – biophysical, small-molecule microarray, fluorescence 635 nm, primary screen (AID 1181).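 Note: score merges 667 nm emission and signal to noise over triplicate slides.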 The note with it: higher = more signal.
Experiment [19] concerns XIP peptide (Xip251-270) binding. Put plainly: XIP fragment 251-270 binding compounds – biochemical, small-molecule microarray, fluorescence 635/667 nm, 0.1 µg/mL protein, primary screen (AID 1182). The note with it: fluorescent protein binding, 635 nm, higher = more signal, called active from +8 up or from −8 down.
A further experiment deals with XIP peptide (Xip251-270). The experiment is described as follows: compounds binding XIP fragment 251-270 – biochemical, small-molecule microarray, fluorescence 635/667 nm, 0.5 µg/mL protein, primary screen (AID 1183). The following applies: fluorescence 635 nm, higher = more signal.

Dihydroorotate dehydrogenase (quinone), mitochondrial (Plasmodium falciparum (isolate 3D7)), sequence (Q08210 whole entry, looked up): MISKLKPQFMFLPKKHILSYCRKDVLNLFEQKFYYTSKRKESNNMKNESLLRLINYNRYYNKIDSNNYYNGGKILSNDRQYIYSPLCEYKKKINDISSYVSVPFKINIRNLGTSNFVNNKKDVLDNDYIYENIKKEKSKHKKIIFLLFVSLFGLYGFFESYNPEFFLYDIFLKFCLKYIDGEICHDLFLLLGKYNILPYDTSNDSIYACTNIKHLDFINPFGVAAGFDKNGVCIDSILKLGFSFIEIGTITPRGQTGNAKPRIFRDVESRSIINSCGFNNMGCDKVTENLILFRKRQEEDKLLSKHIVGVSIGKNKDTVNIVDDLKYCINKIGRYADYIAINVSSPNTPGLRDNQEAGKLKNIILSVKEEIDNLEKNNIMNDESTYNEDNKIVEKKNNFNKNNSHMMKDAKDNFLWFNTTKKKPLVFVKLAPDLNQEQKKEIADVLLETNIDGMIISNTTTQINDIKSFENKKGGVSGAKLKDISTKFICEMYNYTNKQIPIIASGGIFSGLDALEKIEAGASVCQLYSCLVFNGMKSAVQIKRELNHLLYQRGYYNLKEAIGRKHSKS
E3 ubiquitin-protein ligase XIAP (Homo sapiens), sequence (P98170 whole entry, looked up, the tested form may be a part): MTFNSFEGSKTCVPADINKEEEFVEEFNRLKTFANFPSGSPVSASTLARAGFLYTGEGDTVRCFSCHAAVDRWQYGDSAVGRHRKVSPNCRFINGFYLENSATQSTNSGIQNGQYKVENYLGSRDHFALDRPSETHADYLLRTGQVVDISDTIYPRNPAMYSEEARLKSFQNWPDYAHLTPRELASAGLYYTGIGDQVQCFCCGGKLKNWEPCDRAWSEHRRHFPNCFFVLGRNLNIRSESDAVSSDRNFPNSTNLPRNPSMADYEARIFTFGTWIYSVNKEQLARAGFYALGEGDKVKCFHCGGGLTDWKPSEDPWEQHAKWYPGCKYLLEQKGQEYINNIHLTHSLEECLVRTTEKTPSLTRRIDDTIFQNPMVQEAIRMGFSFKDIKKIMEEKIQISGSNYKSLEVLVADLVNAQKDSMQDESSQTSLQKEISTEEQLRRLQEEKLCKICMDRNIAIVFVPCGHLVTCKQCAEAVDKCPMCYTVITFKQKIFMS

Regarding `CCOC(=O)C[C@H]1[C@H](OC(=O)c2cc3ccccc3oc2=O)[C@@H](NC(=O)c2ccccc2)c2cc(OCCCO)ccc2N1C(=O)Cc1ccc(OC)cc1`, the z-score was 2.5 in experiment [1]; -0.382 in experiment [2]; 0.497 in [3]; -1.86 in experiment [4]; 1.66 in experiment [5]; 0.965 (inactive) in [6]. For the same compound, the z-score is -0.295 in experiment [7]; 1.13 in experiment [8]; -0.53 (inactive) in experiment [9]; -0.259 in experiment [10]; -1.99 (inactive) in experiment [11]; 0.757 (inactive) in [12]. In addition, the z-score in [14] was -0.859 (inactive); in experiment [15] it was 3.23 (inactive); in experiment [16], 1.78 (inactive); in experiment [17], 0.625. Moreover, the composite z-score in experiment [13] is -2.68 (inactive); in experiment [18] it was -0.139; in [19], 0.282 (inactive); with XIP peptide (Xip251-270), 0.273.

On to `COc1ccc(/C=C/C(=O)c2cccc(OCC(=O)OC(C)(C)C)c2)cc1`, for which the z-score in [1] is 0.934; in experiment [2], 0.158; in [3] it was -2.97; in experiment [4] it was -2.67; in experiment [5], 0.528; in [6], 0.342 (inactive). The z-score is -0.702 in [7]; 0.656 in experiment [8]; 1.26 (inactive) in experiment [9]; 0.163 in experiment [10]; -1.39 (inactive) in experiment [11]; 1.11 (inactive) in [12]. In addition, the z-score is -0.428 (inactive) in [14], 0.4 (inactive) in [15], 0.0785 (inactive) in [16] and 1.76 in experiment [17]. For the same compound, the composite z-score in [13] was 0.131 (inactive); in experiment [18], 0.0374; in experiment [19], 0.401 (inactive); with XIP peptide (Xip251-270), 0.247.

As for `C=CCN1C(=O)[C@@]2(O[C@@H](CCn3cc(CCO)nn3)[C@H]([Si](C)(C)c3ccc(OC)cc3)[C@H]2C)c2cc(NC(=O)c3ccc(OC)cc3)ccc21`, the z-score is 1.2 in experiment [1]; -0.408 in experiment [2]; -2.91 in [3]; -3.3 in experiment [4]; 0.978 in [5]; 0.659 (inactive) in experiment [6]. Moreover, the z-score in [7] was -0.925; in experiment [8], 0.212; in experiment [9], -1.27 (inactive); in experiment [10], -0.322; in experiment [11], -4.11 (inactive); in experiment [12] it was -1.55 (inactive). Further, the z-score in experiment [14] is 0.901 (inactive); in [15], 1.55 (inactive); in experiment [16], 1 (inactive); in experiment [17], -1.51. The composite z-score in [13] is -0.118 (inactive); in [18], -0.168; in [19], -0.025 (inactive); with XIP peptide (Xip251-270) it was 0.442.

As to `C=C(COC)C(=O)CC[C@H](OC(=O)c1cccnc1)c1cccc(OCCO)c1`, the z-score in [1] was 1.13; in experiment [2] it was -1.38; in [3], -3.32; in [4], -0.941; in experiment [5], 0.872; in experiment [6], 0.984 (inactive). For the same compound, the z-score in experiment [7] is -0.169; in experiment [8], -0.615; in [9], 0.633 (inactive); in experiment [10] it was 0.282; in experiment [11] it was -0.221 (inactive); in experiment [12] it was 0.839 (inactive). In addition, the z-score in experiment [14] is 1.61 (inactive); in experiment [15], 1.09 (inactive); in experiment [16], 0.757 (inactive); in experiment [17] it was -0.581. Also, the composite z-score is -0.236 (inactive) in [13], 0.0792 in experiment [18], 0.804 (inactive) in experiment [19] and -0.661 in the experiment with XIP peptide (Xip251-270).

Regarding `[N-]=[N+]=NCc1ccccc1C[C@@]1(C(=O)NCc2ccccc2)N=C(c2ccc(OCCCO)cc2)O[C@@H]1c1ccccc1`, the z-score was 0.904 in experiment [1]; -1.34 in experiment [2]; -2.85 in experiment [3]; -3.02 in experiment [4]; 0.634 in [5]; 0.187 (inactive) in experiment [6]. Also, the z-score in [7] is -0.876; in experiment [8], -0.758; in experiment [9] it was 0.507 (inactive); in [10], 1.72; in experiment [11], 1.47 (inactive); in [12], -0.544 (inactive). In addition, the z-score was 0.971 (inactive) in [14], 1.61 (inactive) in [15], 0.407 (inactive) in experiment [16] and -0.732 in experiment [17]. Further, the composite z-score in experiment [13] was -0.112 (inactive); in [18] it was -0.0172; in experiment [19], 0.746 (inactive); with XIP peptide (Xip251-270), -0.409.

As for `C[N+](C)(C)CCCCNC(=O)[C@@H]1C[C@@H]2C(=O)NCC(=O)N2[C@@H]1c1cccc(OCCO)c1`, the z-score in experiment [1] is -0.0369; in [2] it was 0.653; in experiment [3] it was 0.499; in experiment [4], 0.089; in experiment [5], 1.04; in experiment [6] it was 0.294 (inactive). The z-score is -0.361 in experiment [7]; -0.552 in experiment [8]; -0.105 (inactive) in experiment [9]; 0.165 in experiment [10]; -0.0902 (inactive) in [11]; 1.38 (inactive) in experiment [12]. The z-score was -1.21 (inactive) in experiment [14], 1.87 (inactive) in experiment [15], 1.77 (inactive) in experiment [16] and 0.356 in experiment [17]. In addition, the composite z-score in experiment [13] is -27.8 (active); in [18], 0.602; in [19] it was 0.71 (inactive); in the experiment with XIP peptide (Xip251-270) it was 0.865.

For `CC(C)C(CO)N1C(=O)[C@@H]2C3C(=O)OCCC/C=C\[C@H]3OC23C=CCN(C(C)C)C(=O)[C@@H]13` (stereo not given in full), the z-score in experiment [1] is 0.492; in experiment [2] it was -0.345; in experiment [3], 0.239; in experiment [4], -0.0156; in [5] it was 0.271; in experiment [6], -0.0599 (inactive). Further, the z-score in [7] is -0.524; in [8], 1.05; in experiment [9], 0.735 (inactive); in [10], 0.997; in experiment [11], -0.953 (inactive); in experiment [12], 0.814 (inactive). The z-score in experiment [14] was -1.36 (inactive); in experiment [15], 1.66 (inactive); in experiment [16] it was 1.26 (inactive); in experiment [17], 1.53. Further, the composite z-score in experiment [13] is -0.848 (inactive); in experiment [18], -0.269; in [19], 0.528 (inactive); with XIP peptide (Xip251-270) it was -0.501.

`C=CCC(OC(C)=O)[C@@H]1[C@@H](N(Cc2cccc3ccccc23)C(=O)c2cccc3ccccc23)c2cc(OCCCO)ccc2N1C(=O)Cc1ccc(OC)cc1` (stereo not given in full): the z-score in experiment [1] was 2.56; in experiment [2] it was 0.486; in experiment [3], 1.7; in experiment [4], -1.28; in [5], 3.07; in experiment [6], 0.451 (inactive). The z-score in [7] was 0.402; in [8], 0.779; in experiment [9], -0.245 (inactive); in [10] it was 0.147; in experiment [11] it was -3 (inactive); in [12], 1.09 (inactive). Further, the z-score was -1.48 (inactive) in experiment [14], 1.35 (inactive) in experiment [15], 0.717 (inactive) in experiment [16] and 0.301 in [17]. The composite z-score was 0.848 (inactive) in experiment [13], 0.108 in experiment [18], 0.936 (inactive) in experiment [19] and -0.314 in the experiment on XIP peptide (Xip251-270).

These data come from PubChem BioAssay.
